Source: PubChem BioAssay
Hits are enriched below; roughly 0.96% of the tested compounds scored in any of these assays.
DAGLB inh = blocks human DAGLB lipase activity. AID 504411. HEK293T DAGLB membrane lysate, EnzChek fluorogenic substrate. 0.059% of 340,000 active. inhibition, % at 5.17 µM. Q8NCG7; in the data active means inhibition above about 34%
HDAC3 inhib = inhibitors of human histone deacetylase 3 | O15379 | recombinant HDAC3, fluorogenic peptide/trypsin coupled, fluorescence | inhibition, % at 8.3 µM | 0.15% of 320,000 active; in the data active means inhibition above about 26%, passing the limit was not always enough
MIN6 prolif = induces beta-cell replication in MIN6 cells; MIN6 cells proliferation, ATPlite luminescence, 48 h; cells starved in 0.2% serum; 100% = growth in 10% serum; proliferation, % at 10 µM; 0.29% of 330,000 active; AID 2380;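 active means compounds whose signal lies at least 3.5 SD above the mean of all wells on their plate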
Rtt109 HAT inh = blocks Candida albicans Rtt109/Vps75 acetyltransferase activity | purified Rtt109/Vps75, ThioGlo CoA-SH fluorescence, 4 h | AID 540336 | inhibition, % at 34.9 µM | 0.16% of 330,000 active;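 active means inhibition of at least 50% in every replicate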
Target sequence (Q5AAJ8 whole entry, looked up): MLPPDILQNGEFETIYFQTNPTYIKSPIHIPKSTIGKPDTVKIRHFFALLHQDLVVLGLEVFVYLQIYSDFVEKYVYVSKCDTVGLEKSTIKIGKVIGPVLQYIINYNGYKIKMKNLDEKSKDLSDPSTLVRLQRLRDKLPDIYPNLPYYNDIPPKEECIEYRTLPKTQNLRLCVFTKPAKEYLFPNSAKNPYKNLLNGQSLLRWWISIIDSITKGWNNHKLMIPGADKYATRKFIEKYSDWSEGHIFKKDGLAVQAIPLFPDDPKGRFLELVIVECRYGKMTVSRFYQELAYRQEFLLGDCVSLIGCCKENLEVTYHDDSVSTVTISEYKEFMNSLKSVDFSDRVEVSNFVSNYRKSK
V-ATPase pH = regulators of yeast V-ATPase proton transport; response, % at 10 µM; 0.37% of 350,000 active; S. cerevisiae, pHLuorin cytosolic pH fluorescence; in the data active means response mostly above about 7.3%, no sharp cut-off; inactive means mostly below about 5.4%; further: actives read high
V-ATPase pH SP = yeast V-ATPase proton transport regulation; shares compounds with V-ATPase pH; S. cerevisiae pHLuorin cytosolic pH; response, % at 10 µM; 2% of 980 active; AID 602197; in the data active means response above about 24%
Numbers stand for hits; – = inactive; · = no result given.

SMILES	DAGLB inh	HDAC3 inhib	MIN6 prolif	Rtt109 HAT inh	V-ATPase pH	V-ATPase pH SP
O=C(C1=C[C@@H](c2ccc(Br)cc2)C[C@@H](OCCCCO)O1)N1CCOCC1	–	–	–	–	–	·
Cc1cc(=O)oc2c(C)c(OC(C)C(=O)NCC(O)c3ccccc3)ccc12 (stereo not given)	–	–	–	–	–	·
Cc1ccc(NC(=O)c2cc(C)on2)cc1	–	–	–	–	6.9	–
Cc1ccc(NC(=S)N(CCCN2CCOCC2)Cc2ccccn2)cc1Cl	–	–	–	–	–	·
COc1cc2sc3cc(NCc4ccc(C)o4)ccc3c(=O)c2cc1OC	–	–	–	–	–	·
O=C(NN=C1CCCCCCC1)c1ccc(F)cc1	–	–	–	–	–	–
O=c1c2ccccc2sn1-c1ccc(Cl)cc1	–	·	·	·	–	–
OCCC1CN(CCCc2ccccc2)CCN1CCc1ccccc1 (stereo not given)	–	–	–	–	–	·
Nc1c(N(Cc2ccccc2)C(=O)COc2cccc(Cl)c2)c(=O)[nH]c(=O)n1Cc1ccccc1	–	–	–	–	–	·
COC(=O)c1ccc(C(=O)OC)nc1	–	–	–	–	–	·
O=C(NCCc1c[nH]c2ccccc12)C1CCC(=O)N(CCc2cccc(F)c2)C1 (stereo not given)	–	–	–	–	11	–
Cc1nnc(SCC(=O)N2CCCCCC2)n(N)c1=O	–	–	–	–	8.0	–
CN1CCN(CCCC(=O)c2ccc(F)cc2)CC1	–	–	–	–	–	–
COc1cc(OC)cc(C(=O)Nc2nc(-c3ccccc3)c(-c3ccccc3)o2)c1	–	–	–	·	–	·
CCOc1ccccc1N(CC(=O)Nc1cccnc1)S(=O)(=O)c1ccc(C)cc1	–	–	–	–	9.9	–
Cc1c(OC(C)C(=O)NCC(O)c2ccccc2)ccc2c3c(c(=O)oc12)CCCC3 (stereo not given)	–	–	–	–	10.2	–
Cc1ccc(S(=O)(=O)N2CCN(C(=O)COC(=O)CCOc3cc(C)ccc3C)CC2)cc1	–	–	–	–	10	–
COn1c(SCc2cccc(Cl)c2)nc2ccccc2c1=O	–	–	–	–	15	–
CCOC(=S)SCC(=O)N1CCc2cc(OC)c(OC)cc2C1C1C(=O)CC(C)(C)CC1=O (stereo not given)	–	–	–	–	20.3	–
CCc1ccc(/C(C)=N/NC(=O)CNC(=O)/C=C/c2ccco2)cc1	–	–	–	·	25	–
CCOc1ccc(NC(=O)CCC(=O)NNC(=O)c2ccco2)cc1	–	–	–	–	9.2	–
CCCCn1c(N)c(N(CC(C)C)C(=O)CC2OC(=O)c3ccccc32)c(=O)[nH]c1=O (stereo not given)	–	–	–	–	11	–
COc1ccc(-n2nc(C(=O)NCC(=O)N3CCN(c4ccccc4OC)CC3)c3ccccc3c2=O)cc1OC	–	–	–	–	–	·
COc1cc2c(=O)c(-c3ccc(O)cc3)coc2cc1OC1OC(CO)C(O)C(O)C1O (stereo not given)	–	–	–	–	9.6	–
COc1ccc(CN2CCOCCOCCN(Cc3ccc(OC)cc3)CCOCCOCC2)cc1	–	–	–	–	–	·
SMILES	DAGLB inh	HDAC3 inhib	MIN6 prolif	Rtt109 HAT inh	V-ATPase pH	V-ATPase pH SP
O=c1cc(CCl)nc2sc3ccccc3n12	–	·	–	–	13	–
COc1ccc(S(=O)(=O)N(CCc2ccccc2)CC(N)=O)cc1	–	–	–	–	–	·
C=CCNCCCCOc1c(Cl)cc(C)cc1Br	–	–	–	–	–	·
COc1ccc(CNC(=O)CCC(=O)c2ccc(F)cc2)cc1OC	–	–	–	–	–	·
CCc1ccc(/C(C)=N/NC(=O)CNC(=O)/C=C/c2ccccc2OC)cc1	–	–	–	–	–	·
COc1cc(/C=N/NC(=O)CN2CCOCC2)ccc1OCc1ccccc1	–	–	–	–	–	·
O=C(CSc1nnc(SCc2cccc3ccccc23)s1)Nc1ccc(C(=O)O)cc1	–	–	–	–	–	·
CCOc1ccc(NC(=O)CCC(=O)N/N=C(\C)c2cccs2)cc1	–	–	–	–	8.8	–
CCOc1ccccc1Nc1nc(-c2sc(C)nc2C)cs1	–	–	–	–	8.3	–
O=C(CCC(=O)c1ccc(F)cc1)NCc1ccccc1C(F)(F)F	–	–	–	–	–	–
CCCN(C(=O)COc1ccc(C(C)=O)cc1OC)C1CCS(=O)(=O)C1 (stereo not given)	–	–	–	–	10.2	–
CC(C)C[C@H](NC(=O)OC(C)(C)C)C(=O)N[C@@H](CO)[C@H](O)[C@@H]1C[C@@H]1C(=O)NC1CCCCC1	–	–	–	–	26	–
O=[N+]([O-])c1ccc2c(c1)-c1ccccc1C2=NO	–	·	·	–	20.3	119.1
CN(C)CCCN(C(=O)c1ccc2c(c1)CCCC2)c1nc2ccc(F)cc2s1	–	–	–	–	19	–
CC(=O)Nc1nnc(C2=COCCO2)o1	–	–	–	–	–	·
Cc1ccc(C)c(N2CCN(C(=S)NC3CCCCC3)CC2)c1	–	–	–	–	–	·
COc1cc(/C=N/NC(=O)C(NC(=O)c2ccccc2)c2n[nH]c(=O)c3ccccc23)ccc1OCC(N)=O (stereo not given)	–	–	–	–	–	·
Cc1c(-c2cc(C(=O)O)no2)cnn1C	–	–	–	–	–	·
O=C(NC1CCCCCC1)c1c(O)nc2sccn2c1=O	–	·	–	–	–	·
CCC(=O)NC1(C(F)(F)F)C(=O)Nc2c1c(=O)n(C)c(=O)n2C (stereo not given)	–	–	–	–	–	·
COc1ccc(Nc2nnc(C)c(=O)[nH]2)c(OC)c1	–	–	–	–	11.5	–
CC(C)(C)n1cnc(C(N)=O)c1N	–	–	–	–	9.5	–
COc1ccc(C(=O)CNc2ccccc2C#N)cc1	–	–	–	–	9.3	–
O=C1OC(/C(=C\Nc2ccccc2)[N+](=O)[O-])c2ccccc21 (stereo not given)	–	–	–	–	–	·
CCOC(=O)C1CCCN1C(=O)c1ccc(OC)c(Br)c1 (stereo not given)	–	–	–	–	–	·
SMILES	DAGLB inh	HDAC3 inhib	MIN6 prolif	Rtt109 HAT inh	V-ATPase pH	V-ATPase pH SP
Cn1cccc1C(=O)OCC(=O)N1CCN(c2ccccc2)CC1	–	–	–	–	9.8	–
CN1C(=O)N(CC(=O)Nc2ccc3c(c2)OCO3)C(=O)C12CCCCC2	–	·	·	·	–	·
COc1ccccc1C(=O)Nc1ccc2c(C)cc(=O)oc2c1	–	–	–	–	–	·
CCOC(=O)Nc1ccc2c(c1)C(=NNC(=S)NC)c1ccccc1-2	–	·	·	·	–	·
C=CCNC(=O)c1nn2cccnc2c1Cl	–	–	–	–	11	–
CC(c1ccccc1)C1C(C#N)=C(N)OC2=C1C(=O)CC(C)(C)C2 (stereo not given)	–	–	–	–	11.2	–
COCCN(Cc1ccccc1)C(=O)c1cccc(S(=O)(=O)N2CCCc3ccccc32)c1	–	–	–	–	–	·
CC1CCCN(CCC(=O)c2ccc(Br)cc2)C1 (stereo not given)	–	–	–	–	8.8	–
CC(C)C(NC(=O)c1ccccc1NC(=O)c1ccccc1)C(=O)NCCCn1ccnc1 (stereo not given)	–	–	–	–	9.5	–
COc1ccc(Cc2n[nH]c(=O)c3ccccc23)cc1OC	–	–	–	–	22	–
COc1ccc(C(CC(=O)N2CCN(c3ccccc3)CC2)c2c(OC)cc(OC)c3ccc(=O)oc23)cc1 (stereo not given)	–	–	–	–	–	·
